From PubChem
Mac1 fbg inh: inhibitors of human CD11b/CD18 binding to fibrinogen; K562 CD11b/CD18 adhesion to fibrinogen, ATPlite luminescence; Mn2+ added to activate the integrin; inhibition, % at 10 µM; 0.54% of 93,000 active;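 active = primary inhibition of 50% or more at 10 µM, then 40% or more on retest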
S1P2 blocker: antagonists of human S1P2 receptor; O95136; cell-based S1P2 antagonist assay, inhibition at 5 uM; inhibition, % at 5 µM; 0.21% of 97,000 active; AID 736; in the data active = inhibition above about 45%;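 note: CRE beta-lactamase reporter cells expressing human S1P2 stimulated with S1P; 0% = agonist at EC80 alone and 100% = agonist plus reference antagonist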
Target sequence (O95136 whole entry, looked up): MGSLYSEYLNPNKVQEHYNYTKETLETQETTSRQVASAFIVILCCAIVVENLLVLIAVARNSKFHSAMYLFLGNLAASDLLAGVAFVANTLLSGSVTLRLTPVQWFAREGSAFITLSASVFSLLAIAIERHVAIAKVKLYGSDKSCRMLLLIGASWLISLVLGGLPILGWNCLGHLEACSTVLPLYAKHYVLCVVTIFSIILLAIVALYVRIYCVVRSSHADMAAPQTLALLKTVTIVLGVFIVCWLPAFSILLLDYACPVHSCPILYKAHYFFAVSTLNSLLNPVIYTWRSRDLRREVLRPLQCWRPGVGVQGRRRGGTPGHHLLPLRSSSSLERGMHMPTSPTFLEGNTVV
S1P2 ag: S1P2 (human) receptor agonism; S1P2-expressing cell line, agonist reporter read-out; 0.46% of 97,000 active; activation, % at 4.5 µM; O95136; in the data active = activation above about 16%;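 note: 0% = vehicle low control and 100% = maximal reference agonist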
GALR2 antag: blocks the human galanin receptor 2; O43603; GALR2-expressing cells, antagonist mode; inhibition, % at 4 µM; 0.39% of 140,000 active;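 note: cells stimulated with galanin 1-16 at roughly its EC80; 0% = agonist challenge control and 100% = basal control without agonist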
CD11b adhes enh: CD11b/CD18-fibrinogen binding enhancement. P05107+P11215. K562 CD11b/CD18 adhesion to fibrinogen, ATPlite luminescence. 0.07% of 93,000 active. activation, % at 10 µM;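 active = 10 µM primary screen giving 50% or more activity, confirmed by 40% or more on retest at that dose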
GALR2 ag: activates the human galanin receptor 2; O43603; GALR2-expressing cells, agonist activation read-out; activation, % (no concentration beside the values); 0.48% of 140,000 active; in the data active = activation above about 5%, passing the limit was not always enough;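 note: 0% = vehicle buffer wells and 100% = reference agonist at full effect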
GALR2 ant conf: GALR2 (human) antagonism confirmed | shares compounds with GALR2 antag | GALR2-expressing cells, antagonist mode, inhibition | inhibition, % at 4 µM | 60% of 480 active | AID 866;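 note: cells stimulated with galanin at about its EC80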
BLA inhib ctr: inhibits beta-lactamase reporter in GALR2 antagonist counterscreen; shares compounds with GALR2 antag; CHO NFAT-BLA reporter, beta-lactamase FRET, thapsigargin-stimulated; inhibition, % at 4.2 µM; 36% of 480 active;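 active = inhibition above the mean inhibition across tested compounds plus 3 SD, cut at about 27% in these data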;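 note: 0% = 500 nM thapsigargin stimulated wells and 100% = unstimulated BSA only wells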
* = called active by the depositor. A selection: hits, their analogues and other compounds. The true share with any hit is near 1.4%. Cut-off read from the data, not from the text of the source, unless noted: active = inhibition above about 27%; inactive = the rest.

Screening COc1cccc(/C=N/Nc2nc(N3CCCC3)nc(N3CCCC3)n2)c1O returned S1P2 blocker -6, S1P2 ag -10, GALR2 antag 29*, GALR2 ag -1, GALR2 ant conf 17 and BLA inhib ctr 3.
Screening Cc1ccc2nc(NNC(=O)c3ccc(S(=O)(=O)N4CCc5ccccc5C4)cc3)sc2c1 returned GALR2 antag -3 and GALR2 ag -3.
`N#Cc1c(N)n(CCNC(=O)c2cccs2)c2nc3ccccc3nc12` gave Mac1 fbg inh -31, GALR2 antag 10, CD11b adhes enh 0 and GALR2 ag 0.
`C=CCNCCCCOc1ccc(Br)cc1C` gave GALR2 antag 7 and GALR2 ag -1.
`CN(C)c1nc(Nc2ccc(Cl)cc2)nc(OCC#N)n1` gave Mac1 fbg inh -2, S1P2 blocker -8, S1P2 ag -5, GALR2 antag 35*, CD11b adhes enh -8, GALR2 ag -2, GALR2 ant conf 30* and BLA inhib ctr 14.
`CC1=C(C)/C(=N\OS(=O)(=O)c2ccccc2)C=CC1=O` gave Mac1 fbg inh 23, S1P2 blocker 96*, S1P2 ag -1, GALR2 antag 77*, CD11b adhes enh -2, GALR2 ag -2, GALR2 ant conf 78* and BLA inhib ctr 71*.
For O=C(CSCc1nc2ccccc2[nH]1)N1CCN(c2ccc(F)cc2)CC1 the results were Mac1 fbg inh 7, S1P2 blocker 10, S1P2 ag -13, GALR2 antag 30*, CD11b adhes enh 4, GALR2 ag -3, GALR2 ant conf 23 and BLA inhib ctr 11.
Cc1cc(C)c(S(=O)(=O)NCc2ccncc2)c(C)c1 was read as Mac1 fbg inh 83*, S1P2 blocker 47*, S1P2 ag -5, GALR2 antag 31*, CD11b adhes enh -9, GALR2 ag 1, GALR2 ant conf 35* and BLA inhib ctr 9.
`CCN(CC)c1ccc(/C=N/N(c2ccccc2)c2ccccc2)c(O)c1` gave Mac1 fbg inh -8, GALR2 antag 9, CD11b adhes enh -5 and GALR2 ag 0.
For CCN(CC)c1ccc(/C=N/Nc2nc3ccccc3[nH]2)c(O)c1 the results were Mac1 fbg inh -5, S1P2 blocker 3, S1P2 ag 1, GALR2 antag 43*, CD11b adhes enh -3, GALR2 ag 0, GALR2 ant conf 45* and BLA inhib ctr 15.
For Nc1nc(Nc2cccc(F)c2)nc2ccccc12 the results were Mac1 fbg inh 8, GALR2 antag 31*, CD11b adhes enh -5, GALR2 ag -1, GALR2 ant conf 24 and BLA inhib ctr 13.
Screening COc1ccc(CN(C(=O)c2cnccn2)C(C(=O)Nc2ccc(F)cc2)c2ccccc2)cc1 (stereo not drawn) returned S1P2 blocker 5, S1P2 ag -9, GALR2 antag 5 and GALR2 ag -1.
For O=C(N=Nc1c(O)[nH]c2ccccc12)c1cccc(S(=O)(=O)N2CCCCC2)c1 the results were GALR2 antag 9 and GALR2 ag 1.
`CCOCCCNC(=O)/C(C#N)=C/c1ccc(-c2ccc(S(=O)(=O)N3CCOCC3)cc2)o1` gave GALR2 antag 6 and GALR2 ag 1.
`CC(=C/c1ccccc1)/C=N/NC(=O)c1ccc2nc[nH]c2c1` gave GALR2 antag 0 and GALR2 ag -1.
For COCCCNC(=O)/C=C/c1cccc(Cl)c1 the results were Mac1 fbg inh 4, S1P2 blocker -3, S1P2 ag -4, GALR2 antag 5, CD11b adhes enh 0 and GALR2 ag -1.
`CCOc1cc(C(c2c(C)[nH][nH]c2=O)c2c(C)[nH][nH]c2=O)ccc1O` gave GALR2 antag 11 and GALR2 ag -1.
Screening COc1cc(OC)nc(-n2ncc(Br)c(Br)c2=O)n1 returned GALR2 antag 103*, GALR2 ag -2, GALR2 ant conf 103* and BLA inhib ctr 105*.
For CCNC(=O)COc1ccc(C=O)cc1OC the results were Mac1 fbg inh 3, GALR2 antag 66*, CD11b adhes enh 0, GALR2 ag 0, GALR2 ant conf 5 and BLA inhib ctr -6.
Screening CCOc1ccc(NC(=O)CN2CCN(CC(=O)Nc3cccc(F)c3)CC2)cc1 returned Mac1 fbg inh -12, GALR2 antag 3, CD11b adhes enh -4 and GALR2 ag -1.
Screening COc1ccc(CCn2c(N)c(C#N)c3nc4ccccc4nc32)cc1OC returned Mac1 fbg inh -18, S1P2 blocker 1, S1P2 ag 2, GALR2 antag -7, CD11b adhes enh 6 and GALR2 ag 1.
`CCN(CC)CC(=O)N1N=C(c2cccs2)CC1c1ccco1` (stereo not drawn) gave Mac1 fbg inh -2, S1P2 blocker 4, S1P2 ag -1, GALR2 antag 0, CD11b adhes enh 0 and GALR2 ag -2.
`CCc1ccc2c(c1)/C(=C/C(=O)c1cccs1)C(=O)N2` gave Mac1 fbg inh -1, S1P2 blocker 13, S1P2 ag -4, GALR2 antag 28*, CD11b adhes enh -7, GALR2 ag 2, GALR2 ant conf 35* and BLA inhib ctr 22.
`Cc1cc(C)c2c(N)c(-c3nc4ccccc4[nH]3)sc2n1` gave Mac1 fbg inh 2, S1P2 blocker -10, S1P2 ag 4, GALR2 antag 28*, CD11b adhes enh -3, GALR2 ag 0, GALR2 ant conf 25 and BLA inhib ctr 0.
For COc1cccc(C(=O)Nc2ccc(S(=O)(=O)NCc3ccco3)cc2)c1 the results were Mac1 fbg inh -12, GALR2 antag 29*, CD11b adhes enh -6, GALR2 ag 0, GALR2 ant conf 15 and BLA inhib ctr 12.
CCOC(=O)C1=C(CC)Nc2ccccc2N=C1NC(=O)Cn1cnc2ccccc2c1=O was read as S1P2 blocker 8, S1P2 ag -3, GALR2 antag 5 and GALR2 ag -1.
CCOC(=O)C1=C(C)N(C)C(C)=C(C(=O)OCC)C1c1ccc(C(=O)OC)cc1 was read as Mac1 fbg inh -1, S1P2 blocker -20, S1P2 ag 1, GALR2 antag -7, CD11b adhes enh 1 and GALR2 ag -1.
`O=C1CC(Nc2ccc(N3CCOCC3)cc2)C(=O)N1Cc1ccccc1` (stereo not drawn) gave S1P2 blocker 0, S1P2 ag -3, GALR2 antag 7 and GALR2 ag -3.
C=CCn1nc([N+](=O)[O-])nc1Sc1cccc2cccnc12 was read as GALR2 antag 31*, GALR2 ag -1, GALR2 ant conf 27 and BLA inhib ctr 11.
